# Values of other authors as cited in PubChem BioAssay AID977611.
# In all, about 3,900 compounds went through this assay and about 3,900 (100%) were called active. Cut-off not given; nearly all actives show Kd up to about 4200 µM. The set was probably picked from earlier hits. The list shows a part of the results. Bridge positions count the residues as written; N and C are the ends. Square brackets hold non-standard residues; d marks the D form. Peptide text beside a SMILES is read from it. Orn(CH(NH2)2) = NC(N)NCCC[C@H](N)C(=O)O
# Assay: PubChem AID 977611
# Settings: PDB protein-ligand complexes, literature Kd
molecule,measurement,setting,value
O=C1N=C(N=Nc2c(O)[nH]c3ccc(S(O)(O)O)cc23)S/C1=C\c1ccco1,Kd,"protein: NUCLEOCAPSID PROTEIN P7, PDB entry 2m3z",0.27 µM (active)
Oc1ccc2c3c1O[C@H]1c4[nH]c5ccccc5c4C[C@@]4(O)[C@@H](C2)N(CC2CC2)CC[C@]314,Kd,"protein: Soluble cytochrome b562, Delta-type opioid receptor chimeric protein, PDB entry 4n6h",0.00052 µM (active)
H-SSKPDIVG-OH,Kd,"protein: NprR, PDB entry 4gpk",0.03 µM (active)
H-SPSGVFTFG-OH,Kd,"protein: Capsid protein p24, PDB entry 4u0c",49 µM (active)
same,Kd,"protein: Gag polyprotein, PDB entry 4u0d",49 µM (active)
CC(C)[C@H](NC(=O)[C@H](CO[P+](O)(O)O)NC(=O)[C@H](Cc1cnc[nH]1)NC(=O)[C@@H](N)Cc1ccc(O)cc1)C(=O)N[C@H](C(=O)N[C@@H](CCCNC(N)N)C(=O)N[C@@H](Cc1ccc(O)cc1)C(=O)N[C@@H](C)C(=O)O)C(C)C,Kd,"protein: MOB kinase activator 1A, PDB entry 4jiz",2.4 µM (active)
H-KHWVYY-OH,Kd,PDB entry 1abt,1.4 µM (active)
OC[C@H]1O[C@@H](S[C@@H]2O[C@H](CO)[C@H](O)[C@H](O)[C@H]2O)[C@H](O)[C@@H](O)[C@H]1O,Kd,"protein: Galectin-3, PDB entry 4jc1",50 µM (active)
OC[C@H]1O[C@@H](S[C@@H]2O[C@H](CO)[C@H](O)[C@H](O)[C@@H]2O)[C@@H](O)[C@@H](O)[C@H]1O,Kd,"protein: Galectin-3, PDB entry 4jck",4300 µM (active)
O=c1cccc2n1C[C@@H]1CNC[C@H]2C1,Kd,"protein: Aplysia californica acetylcholine-binding protein (AChBP), PDB entry 4AFO",1.64 µM (active)
same,Kd,"protein: Aplysia californica acetylcholine-binding protein (AChBP), PDB entry 4bqt",1.64 µM (active)
O=C1C(=O)N(c2ccc(Cl)c(C(=O)O)c2)[C@@H](c2cc(Br)cs2)/C1=C(\O)c1ccccc1,Kd,"protein: Polymerase cofactor Ebola virus VP35, PDB entry 4ibe",70.6 µM (active)
Cc1ccc(N2C(=O)C(=O)/C(=C(/O)c3ccccc3)[C@@H]2c2cc(Br)cs2)cc1C(=O)O,Kd,"protein: Polymerase cofactor Ebola virus VP35, PDB entry 4ibd",215 µM (active)
O=C(O)[C@H]1C2CCC(CC2)[C@@H]1Nc1nc(-c2c[nH]c3ncc(F)cc23)ncc1F,Kd,"protein: Influenza polymerase basic protein 2 (PB2), PDB entry 4p1u",0.003 µM (active)
O=C1C(=O)N(c2cccc(C(=O)O)c2)[C@@H](c2cc(Cl)c3c(c2)OCO3)/C1=C(\O)c1cccc(C(F)(F)F)c1,Kd,"protein: Polymerase cofactor Ebola virus VP35, PDB entry 4ibi",73 µM (active)
Cc1cccc(/C(O)=C2\C(=O)C(=O)N(c3ccc(CC(=O)O)cc3)[C@H]2c2cc(Cl)c3c(c2)OCO3)c1,Kd,"protein: Polymerase cofactor Ebola virus VP35, PDB entry 4ibg",108 µM (active)
O=C(O)c1cccc(N2C(=O)C(O)=C(C(=O)c3ccc(Cl)s3)[C@@H]2c2cc(Cl)c3c(c2)OCO3)c1,Kd,"protein: Polymerase cofactor Ebola virus VP35, PDB entry 4ibk",50.4 µM (active)
O=C(O)Cc1ccc(N2C(=O)C(=O)/C(=C(/O)c3ccccc3Cl)[C@@H]2c2ccccc2Cl)cc1,Kd,"protein: Polymerase cofactor Ebola virus VP35, PDB entry 4ibc",1050 µM (active)
O=C1C(=O)N(c2cccc(C(=O)O)c2)[C@@H](c2cccc(C(F)(F)F)c2)/C1=C(\O)c1cccc(C(F)(F)F)c1,Kd,"protein: Polymerase cofactor Ebola virus VP35, PDB entry 4ibj",47 µM (active)
CCN1c2cc(N)ccc2-c2ccc(N)cc2[C@H]1c1ccccc1,Kd,"protein: Putative regulatory protein, PDB entry 3vvy",14.6 µM (active)
CO[C@@H]1O[C@@H](C)[C@@H](O)[C@@H](O)[C@@H]1O,Kd,"protein: Ralstonia solanacearum fucose-binding lectin protein, PDB entry 4csd",1.23 µM (active)
Nc1c(O)n(Cc2ccccc2)c(=O)[nH]c1=O,Kd,"protein: Glucose-1-phosphate thymidylyltransferase (RmlA), PDB entry 3zll",0.395 µM (active)
same,Kd,"protein: Glucose-1-phosphate thymidylyltransferase (RmlA), PDB entry 4AS6",0.395 µM (active)
C[C@@H](O)[C@H](NC(=O)[C@@H]1CCCN1C(=O)[C@H](CO[P+](O)(O)O)NC(=O)[C@@H](N)Cc1ccc(O)cc1)C(=O)N[C@@H](CO)C(=O)N1CCC[C@H]1C(=O)O,Kd,"protein: CTD INTERACTING DOMAIN of RNA processing factor SCAF8, PDB entry 3d9n",90 µM (active)
C[C@@H](O)[C@H](NC(=O)[C@@H]1CCCN1C(=O)[C@H](CO)NC(=O)[C@@H](N)Cc1ccc(O)cc1)C(=O)N[C@@H](CO[P+](O)(O)O)C(=O)N1CCC[C@H]1C(=O)N[C@@H](CO)C(=O)O,Kd,"protein: CTD INTERACTING DOMAIN of RNA processing factor SCAF8, PDB entry 3d9m",330 µM (active)
C[C@H](Nc1nc(-c2c[nH]c3ncc(Cl)cc23)ncc1F)C(=O)N(C)C,Kd,"protein: Influenza polymerase basic protein 2 (PB2), PDB entry 4ncm",0.1 µM (active)
CC(C)[C@H](NC(=O)[C@H](Cc1c[nH]c2ccccc12)NC(=O)[C@H](Cc1c[nH]cn1)NC(=O)[C@H](CCCCN)NC(=O)[C@H](Cc1c[nH]c2ccccc12)NC(=O)CNC(=O)[C@H](CCCNC(N)N)NC(=O)[C@@H](N)Cc1ccc(O)cc1)C(=O)N[C@@H](Cc1ccc(O)cc1)C(=O)N[C@@H](Cc1ccc(O)cc1)C(=O)N[C@H](C(=O)N[C@H]1CSSC[C@@H](C(=O)N2CCC[C@H]2C(=O)N[C@@H](CC(=O)O)C(=O)N[C@H](C(=O)N2CCC[C@H]2C(=O)N[C@@H](Cc2ccc(O)cc2)C(=O)O)[C@H](C)O)NC1=O)[C@@H](C)O,Kd,PDB entry 1idg,0.065 µM (active)
CC(C)[C@H](NC(=O)[C@H](Cc1c[nH]c2ccccc12)NC(=O)[C@H](Cc1c[nH]cn1)NC(=O)[C@H](CCCCN)NC(=O)[C@H](Cc1c[nH]c2ccccc12)NC(=O)CNC(=O)[C@H](CCCNC(N)N)NC(=O)[C@@H](N)Cc1ccc(O)cc1)C(=O)N[C@@H](Cc1ccc(O)cc1)C(=O)N[C@@H](Cc1ccc(O)cc1)C(=O)N[C@H](C(=O)N[C@H]1CSSC[C@@H](C(=O)N2CCC[C@H]2C(=O)N[C@@H](CC(=O)O)C(=O)N[C@H](C(=O)N2CCC[C@H]2C(=O)N[C@@H](Cc2ccc(O)cc2)C(=O)O)[C@@H](C)O)NC1=O)[C@@H](C)O (H-Y[Orn(CH(NH2)2)]GWKHWVYYTCCPDTPY-OH; disulfide 12-13),Kd,"protein: Cbtx, PDB entry 1lxh",0.065 µM (active)
C[C@H](CC(=O)O)c1n[nH]c2nc(N)[nH]c(=O)c2c1=O,Kd,"protein: Dihydropteroate Synthase, PDB entry 4d8z",0.51 µM (active)
